Assay outcomes as filed in PubChem.
FMDV inh – antivirals against foot and mouth disease virus; FMDV antiviral cell-based qHTS; Potency, µM (top dose mostly 57.9 µM), for the others: at the top dose activity change, negative = inhibition, actives largely listed as inhibitors; 410,000 compounds, 1.2% hits; calls by dose curve; tested in HEK293T cells; further: read-out not given here; potency means the concentration at half of the fitted maximal effect; nearly all actives have a fitted effect of over 45% in size
MARV entry inh – Marburg virus entry inhibition | Marburg virus pseudotyped entry inhibition, cell reporter | Potency, µM (doses to about 37.8 µM), inactives show at the highest dose activity change, negative = inhibition, hits mostly inhibitors | 300,000 compounds, 1.8% hits | AID 540276; calls by dose curve; tested in HEK293 cells; further: potency means the concentration at half of the fitted maximal effect
HCMV antiviral – human cytomegalovirus inhibition. HFF cells, HCMV-luciferase reporter, 72 h; hits give low values. activity change, negative = inhibition, % at 57.5 µM. 410,000 compounds, 4.5% hits; in the data active means activity change below about -60%; inconclusive means no clear call, values can overlap the other calls; inactive means above about -39%
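Screen run at 2 compound doses on HFFs infected with reporter HCMV, MOI 1 PFU/cell. Luciferase activity from cell lysates at 72 h post infection gave inhibition relative to buffer-only and Salinomycin wells.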
Lassa entry inh – inhibitors of Lassa virus binding or cell entry; Lassa virus pseudotype entry inhibition, cell reporter; Potency, µM (doses to about 37.9 µM), without a hit: top-dose activity change, negative = inhibition, actives largely listed as inhibitors; 300,000 compounds, 1.2% hits; AID 540256; calls by dose curve; tested in HEK293 cells; further: potency means the concentration at half of the fitted maximal effect; nearly all actives have a fitted effect of over 50% in size
HCV inhibitor – blocks hepatitis C virus; Huh7.5.1 HCVcc-Cre infection, luciferase reporter, 44 h; 340,000 compounds, 3.4% hits; Potency, µM (doses to about 41.8 µM), for the others: at the top dose activity change, negative = inhibition, hits mostly inhibitors; AID 651820; active means well fitted inhibition curve with a large enough effect; inconclusive means small, poorly fitted or top-dose-only effect, or another doubt; inactive means no such curve, though single readings can be large or run the other way; further: potency means the concentration at half of the fitted maximal effect
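1,000 cells/well; 4 h culture; + compound; + HCVcc-Cre (~0.5 moi); 44 h; luciferase substrate, RT 15 min; read 15 sec.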
* marks the source's active call; other numbers are inactive results; ? = inconclusive; . = no result given; + = active, no number; ! = a repeat was not active; [ ] = remark or other dose. A selection: hits, their analogues and other compounds. The true share with any hit is near 7.9%. On the % scale 0 is the no-effect control and ±100 the full control effect.

SMILES	FMDV inh	MARV entry inh	HCMV antiviral	Lassa entry inh	HCV inhibitor
CCCOC(=O)c1ccc(NC(=O)c2cccc(S(=O)(=O)N3CCN(C(C)=O)CC3)c2)cc1	-29%	?	8	?	?
CCCCc1c(-c2cccc(Cl)c2)ncn1CCc1ccccc1OC	22µM*	.	-80*	.	.
CCN(Cc1ccc(C#CCCO)cc1)CC1CCCN(CCc2cccc(F)c2)C1 (stereo unspecified)	-10%	.	-24	.	?
COc1cccc(C(C(=O)NC2CCCCC2)N(C(=O)c2cccs2)c2ccc3c(c2)OCO3)c1 (stereo unspecified)	-13%	-33%	-83*	?	?
COc1ccc(CCNC(=O)CCn2c(=O)c3ccccc3n(Cc3ccccc3)c2=O)cc1OC	-5%	1%[46.1 µM]	8	24%[46.1 µM]	.
O=C(CNC(=O)c1ccccc1)N/N=C/c1ccc([N+](=O)[O-])o1	0%	-38%	-80*	-24%	?
CCOc1cc(CNC(=O)c2ccccc2NC(=O)c2nsc3ccccc23)ccc1OC	-20%	.	-82*	0%[46.1 µM]	.
CCCCOC(=O)Nc1nc2ccc([N+](=O)[O-])cc2s1	8%	?	-29	21%	13%
Cc1ccc(O)c(/C=N/NC(=O)Cc2ccc(Cl)cc2)c1	-5%	.	-99*	.	?
COc1ccc(/C=C/C(=O)c2ccc(OC)cc2OC)c(OC)c1	2%	.	-76*	.	?
CCOCCCNC(=O)C(c1ccccc1)N(Cc1cccs1)C(=O)c1ccccc1O (stereo unspecified)	18%	?	-24	?	?
FC(F)(F)c1cccc(NC(=S)Nc2cccc(NC(=S)Nc3cccc(C(F)(F)F)c3)n2)c1	-21%	?	?	?	10µM*
CC(=O)OC[C@@H]1O[C@H](C/C=N\OC[C@@H](C)[C@H](OCc2ccccc2)C(C)C)C=C[C@@H]1OC(C)=O	.	-10%[14.2 µM]	.	.	.
Cc1oc(-c2ccc(Cl)cc2)nc1CN1CCC(C(=O)N2CCc3ccccc3C2)CC1	22µM*	3%	.	.	-18%
C[C@@H]1CN([C@H](C)CO)C(=O)Cc2cc(NC(=O)Nc3ccccc3)ccc2O[C@@H]1CN(C)Cc1ccc2c(c1)OCO2	?	.	15	.	3.5µM*
CC1=C(C(=O)Nc2ccccc2C)C(c2cccs2)n2nc(SCc3ccccc3)nc2N1 (stereo unspecified)	-25%	?	-65*	?	.
CNCCNC[C@H](Cc1cccc2ccccc12)NCCc1ccccc1	-20%	.	-100*	.	?
O=C(Nc1ccc(Br)c(C(F)(F)F)c1)c1ccccc1	-24%	-15%	-90*	?	-27%
CCCCNC(=O)C(c1ccc(OCC(=O)OC)c(C(=O)OC)c1)N(CCOC)C(=O)CCCCCN1C(=O)NC(c2ccc(-c3ccccc3)cc2)C(C(=O)OCc2ccccc2)=C1C (stereo unspecified)	.	.	-95*	.	.
CNC(=O)C(=O)NCC1OCCN1S(=O)(=O)c1ccc([N+](=O)[O-])cc1 (stereo unspecified)	-16%	?	-1	3%	19%
CC(=O)/C(C#N)=C1\NC(=O)C(Cc2ccc(F)cc2)S1 (stereo unspecified)	-6%	?	-83*	?	-4%
O=C(CNCCc1ccc(Cl)cc1)Nc1ccc(C(=O)N2CCCCC2)cc1	-16%	11µM*	?	?	11%
CCCCOc1ccc(/C(O)=C2/C(=O)C(=O)N(Cc3cccnc3)C2c2ccncc2)c(C)c1 (stereo unspecified)	-19%	-7%	3	29%	1%
CN(C)CCCNC(=O)CCC1CCCCC1	-11%	6%	-107*	14%	8%
Fc1ccccc1-c1nc(NCCCN2CCOCC2)c2ccccc2n1	-14%	?	-22	?	10%
SMILES	FMDV inh	MARV entry inh	HCMV antiviral	Lassa entry inh	HCV inhibitor
COc1cccc2cc(C(=O)c3ccccc3)oc12	21%	-1%[46.1 µM]	-9	?	0%
CCOC(=O)c1c(-c2ccc(OC)cc2)oc2ccc(O)cc12	-14%	?	3	-28%	?
O=C(NC1CCCCC1)Sc1ccc(Cl)cc1	32µM*	19%[46.1 µM]	14	0%	-25%
CCOC(=O)c1sc(NC(=O)C(C)Oc2ccc(OC)cc2)c(C(=O)OCC)c1C (stereo unspecified)	-28%	.	-31	7%[46.1 µM]	.
Cc1cc(/C=C2\SC(=S)NC2=O)c(C)n1-c1ccc(O)cc1	-2%	.	-23	.	-10%
O=C(CCl)NC1CCCc2ccccc21 (stereo unspecified)	?	?	-109*	-27%	13%
CN1CCN(CC(O)COC(c2ccccc2)c2ccccc2)CC1 (stereo unspecified)	-5%	?	?	-11%	16µM*
CC(C)C(NC(=O)CCNC(=O)c1ccc(C(C)(C)C)cc1)c1nc2ccccc2[nH]1 (stereo unspecified)	?	?	1	?	6%
CN(C(=O)COC(=O)c1ccccc1OCc1ccc(F)cc1)C1CCS(=O)(=O)C1 (stereo unspecified)	-12%	.	20	.	-14%
COc1ccc(CCN2C(=O)N[C@@H](CCC(=O)O)C2=O)cc1	0%	.	11	.	27%
Cc1c(NC(=O)c2ccc(-c3ccc(F)cc3)o2)cccc1-c1nc2ncccc2o1	0%	.	-1	-8%[46.1 µM]	.
COc1cc(/C=C2\SC(=S)N(CCC(=O)Nc3ccccc3O)C2=O)cc(OC)c1OC	?	.	-69*	.	?
CCOc1cc(N2CCOCC2)c(OCC)cc1NC(=O)COc1ccccc1[N+](=O)[O-]	-13%	-1%[46.1 µM]	8	-2%	?
Cc1nn(-c2ccccc2)c(C)c1/C=N/NC(=O)c1cc(-c2cccs2)[nH]n1	?	?	-89*	?	?
Cc1cc(Cl)ccc1OCC(=O)O[C@@H](C)C(=O)N(C)C	.	4%	.	.	.
Cc1ccc2cc(C(c3nnnn3Cc3ccccc3)N3CCN(c4ccccc4)CC3)c(=O)[nH]c2c1 (stereo unspecified)	-14%	21µM*	-33	-19%	?
O=C(Cc1ccc2c(c1)OCCO2)N/N=C/c1ccco1	23%	.	-32	.	8%
COc1ccc(CCNC(=O)COc2cc(O)c3c(c2)OC(C)(C)CC3=O)cc1	-16%	.	0	.	?
COc1ccc(C(=O)NCC(C)(C)N2CCOCC2)cc1S(=O)(=O)NCc1ccc(Cl)cc1	-4%	.	-67*	.	?
CC(CN1CCN(C)CC1)OC(=O)c1ccccc1 (stereo unspecified)	10%	5%	4	6%	9%
COc1ccc(OC)c(CNC(=O)c2ccccc2NC(=O)c2nsc3ccccc23)c1	-23%	.	24	1%[46.1 µM]	.
Cc1ccn2c(=O)c(C(=O)NC(C)c3ccccc3)c(O)nc2c1 (stereo unspecified)	-2%	?	-70*	.	.
O=c1c(N2CCN(c3ccccc3)CC2)csc2ccc(Cl)cc12	18%	.	-4	-11%[46.1 µM]	.
CCOc1ccc2nc(NC(=O)c3ccc(C)o3)sc2c1	-44%	?	48	8.9µM*	?
